Measurements from PubChem BioAssay (NCATS).
Records with an inconclusive call do not appear. Entries that show only a call come without a potency. Calls of active or inactive are those of the source. Calls come from the whole dose curve; as a rule, active = well fitted cell-killing curve with a large enough effect; inconclusive = small, poorly fitted or top-dose-only effect; inactive = no such curve, though single readings can be large or run the other way. Positions of bridges follow the written chain, without caps; N, C: chain ends. Non-standard residues stand in square brackets, D forms with d. Residues, ends and D or L forms follow the SMILES beside them. ξ: configuration not given here. *: point of attachment. Octanoyl(6-Me) = CCC(C)CCCCC(=O)*; ξThr(3R) = C[C@@H](O)C(N)C(=O)O; dDab = NCC[C@@H](N)C(=O)O; Dab = NCC[C@H](N)C(=O)O

Experiment: qHTS of pediatric cancer cell lines to identify multiple opportunities for drug repurposing: Primary screen for OHS-50 cells (AID 1347103); note: nearly all actives have a fitted effect of over 40% in size
Details: OHS-50 osteosarcoma viability, CellTiter-Glo luminescence, 48 h; series mostly up to 57.3 µM
Source text: Drug repurposing or repositioning has been offered as a strategy for drug development in oncology programs. This approach has special potential for childhood cancers and other rare or orphan diseases, where the expected return on new drug development has been a disincentive to pharmaceuticals.
In this project we exploit the poly-pharmacology of drugs to discover new indications via phenotypic screening of a panel of 19 well-characterized cell lines derived from solid tumors seen in children and adolescents. The goal is to identify approved drugs with previously unrecognized anticancer properties that has the potential to reveal new mechanisms and biological processes involved in carcinogenesis or drug resistance. We employed a titration-based paradigm (quantitative high-throughput screening or qHTS), where all compounds were tested at multiple concentrations for their effect on cell viability. Concentration-response curves (CRCs) were derived directly from the primary screen, and both potency and efficacy values were used to identify compounds with robust bioactivity profiles. We screened the NIH Chemical Genomics Center (NCGC) Pharmaceutical Collection (NPC) and Mechanism Interrogation Plate (MIPE) small molecule collections of approved and investigational compounds against these cell lines; and measured metabolically active cells after 48 hours of compound treatment as a proxy for cell viability.
Assay Submitter: Nathalia J. Martinez, National Center for Advancing Translational Sciences, National Institutes of Health, Rockville, MD, USA; email: natalia.martinez@nih.gov
[1] Shen, M et al. Quantitative high-throughput phenotypic screening of pediatric cancer cell lines identifies multiple opportunities for drug repurposing. Oncotarget 2017 Dec 19;9(4):4758-4772. PMID 29435139.
The cells were obtained from University of North Carolina (UNC), Pediatric Preclinical Testing Program (PPT), and Coriell Institute (CI).
qHTS cell viability assay:
Cells were assayed in growth media at a density of 500-1,000 cells/well. Five microliters of cells were dispensed into 1,536-well, white, solid-bottom, TC-treated plates (Greiner Bio One) using a multidrop dispenser and incubated at 37 degrees C, 5% CO2, under a humidified atmosphere for 5 hours. Twenty-three nanoliters of compounds and controls (neutral control DMSO or positive control bortezomib at final concentration of 2.3 µM) were subsequently transferred by Kalypsys pintool. For primary screens, the MIPE collection was tested at 11-point dilutions (final concentrations range from 0.78 nM to 46 µM) and the NPC collection at 8-point dilutions (final concentrations range from 0.59 nM to 46 µM). Compounds tested in follow-up screens were assayed at 11-point dilutions. Cells were incubated for 48 hours, followed by addition of 3 µL of CellTiter-Glo (Promega). After a 15 min incubation at room temperature, samples were analyzed for luminescence intensity using a ViewLux High-throughput CCD imager equipped with clear filters.
Potency is the fitted concentration of half-maximal effect.

Row | Compound | Potency
1 | CCN(CC)CCNC(=O)c1c(C)[nH]c(C=C2C(=O)Nc3ccc(F)cc32)c1C | 1.4 µM (active)
2 | CN1C(C(=O)Nc2ccccn2)=C(O)c2sc(Cl)cc2S1(=O)=O | inactive
3 | COc1cc(CCc2cc(NC(=O)c3ccc(N4C[C@@H](C)N[C@@H](C)C4)cc3)n[nH]2)cc(OC)c1 | 5.44 µM (active)
4 | O=C(O)C=Cc1ccc(Cn2ccnc2)cc1 | inactive
5 | C[N+](C)([O-])CCNc1ccc(NCC[N+](C)(C)[O-])c2c1C(=O)c1c(O)ccc(O)c1C2=O | inactive
6 | COc1cc(OC)c(C=CS(=O)(=O)Cc2ccc(OC)c(NCC(=O)O)c2)c(OC)c1 | 0.172 µM (active)
7 | O=C1NC(O)CCN1[C@@H]1O[C@H](CO)[C@H](O)[C@H]1O (stereo not given in full) | inactive
8 | CCOC(=O)C=C[C@H](C[C@@H]1CCNC1=O)NC(=O)[C@@H](CC(=O)[C@@H](NC(=O)c1cc(C)on1)C(C)C)Cc1ccc(F)cc1 | inactive
9 | C=C1CCC2[C@](C)(CO)C(O)CC[C@]2(C)C1CC=C1C(=O)OCC1O (stereo not given in full) | inactive
10 | NC(=O)c1cccc(-c2cccc(OC(=O)NC3CCCCC3)c2)c1 | inactive
11 | CC(C)(O)CC[C@@H](O)[C@](C)(O)[C@H]1CC[C@@]2(O)C3=CC(=O)[C@@H]4C[C@@H](O)[C@@H](O)C[C@]4(C)[C@@H]3CC[C@]12C | inactive
12 | COC(=O)[C@H](CCCN=C(N)N)NS(=O)(=O)c1ccc(C)cc1 | inactive
13 | O=C1NCCc2[nH]c(-c3ccncc3)cc21 | 2.43 µM (active)
14 | NC(=O)Nc1sc(-c2ccc(F)cc2)cc1C(N)=O | 0.432 µM (active)
15 | CC[C@]12C=CCN3CC[C@@]4(c5cc([C@@]6(C(=O)OC)C[C@H]7C[C@@H](C(C)(F)F)CN(Cc8c6[nH]c6ccccc86)C7)c(OC)cc5N(C)[C@H]4[C@@](O)(C(=O)OC)[C@H]1OC(C)=O)[C@@H]32 | 0.0193 µM (active)
16 | O=C1CSC(=O)N1C(CCc1ccncc1)COc1ccc(-c2cccc([N+](=O)[O-])c2)cc1 (stereo not given) | 4.85 µM (active)
17 | COc1cc2c(cc1OC)[C@@H]1C(=O)c3ccc4c(c3O[C@@H]1CO2)C=CC(C)(C)O4 | 0.172 µM (active)
18 | C[C@@H]1CC[C@@]2(OC1)OC1CC3C4CC=C5CC(O)CCC5(C)C4CCC3(C)C1[C@@H]2C (stereo not given in full) | inactive
19 | Nc1nc(=O)n([C@H]2C[C@H](O)[C@@H](CO)O2)cc1F | inactive
20 | C=C1C(=O)O[C@H]2[C@@H]1CCC(C)=CCC[C@@]1(C)O[C@@H]21 | 4.85 µM (active)

Row | Compound | Potency
21 | Cc1nc(NC(=O)N2CCC[C@@H]2C(N)=O)sc1-c1ccnc(C(C)(C)C(F)(F)F)c1 | 0.485 µM (active)
22 | C=CC[C@@H]1C=C(C)C[C@H](C)C[C@H](OC)[C@H]2O[C@@](O)(C(=O)C(=O)N3CCCC[C@H]3C(=O)O[C@H](C(C)=C[C@@H]3CC[C@H](O)[C@H](OC)C3)[C@@H](C)[C@@H](O)CC1=O)[C@@H](C)C[C@@H]2OC | 6.11 µM (active)
23 | CCC[C@H]1C[C@H](C(=O)N[C@@H]([C@@H]2O[C@@H](SC)[C@@H](O)[C@@H](O)[C@@H]2O)[C@H](C)Cl)N(C)C1 | inactive
24 | CCNC(=O)Nc1ccc(-c2nc3c(c(N4CCOC[C@H]4C)n2)CCN(C2COC2)C3)cc1 | 0.485 µM (active)
25 | CCCc1nc(C(C)(C)O)c(C(=O)O)n1Cc1ccc(-c2ccccc2-c2nn[nH]n2)cc1 | inactive
26 | CCOC(=O)N1CCN([N+]([O-])=NOc2ccc([N+](=O)[O-])cc2C#N)CC1 | 3.43 µM (active)
27 | Cc1cc(O)c2c(c1)C(=O)c1cccc(O)c1C2=O | inactive
28 | CON=C(C(=O)N[C@@H]1C(=O)N2C(C(=O)O)=C(Cn3ccc(=N)n3CCO)CS[C@H]12)c1csc(N)n1 | inactive
29 | CN(C)c1ccc(C(=O)NCCCCCCC(=O)NO)cc1 | 0.344 µM (active)
30 | NC1=N[C@H]2[C@H](CS[C@H]2CCCCC(=O)O)N1 | inactive
31 | Cn1cc(C2=C(c3c4n(c5ccccc35)CCC(CN)C4)C(=O)NC2=O)c2ccccc21 (stereo not given) | 24.3 µM (active)
32 | Oc1ccc([C@@H]2Oc3ccc(O)cc3[C@@H]3CCC[C@@H]32)cc1 | 24.3 µM (active)
33 | CN(C)CCN1C(=O)c2cccc3cc(N)cc(c23)C1=O | 24.3 µM (active)
34 | C[C@@H](Oc1ccc2[nH]nc(C=Cc3cnn(CCO)c3)c2c1)c1c(Cl)cncc1Cl | 7.69 µM (active)
35 | CCC(C)CCCCC(=O)N[C@@H](CCN)C(=O)NC(C(=O)N[C@H](CCN)C(=O)N[C@@H]1CCNC(=O)C([C@@H](C)O)NC(=O)[C@@H](CCN)NC(=O)[C@@H](CCN)NC(=O)[C@@H](CC(C)C)NC(=O)[C@H](Cc2ccccc2)NC(=O)[C@H](CCN)NC1=O)[C@@H](C)O (stereo partly drawn) ({Octanoyl(6-Me)}-[Dab][ξThr(3R)][dDab][dDab][Dab]F[dL][dDab][dDab][ξThr(3R)]; lactam 4-C) | inactive
36 | CC1(C)O[C@@H]2C[C@H]3[C@@H]4CCC5=CC(=O)C=C[C@]5(C)[C@@H]4[C@@H](O)C[C@]3(C)[C@]2(C(=O)CO)O1 | inactive
37 | C=CCNC1=C2C[C@@H](C)C[C@H](OC)[C@@H](O)[C@@H](C)C=C(C)[C@H](OC(N)=O)[C@@H](OC)C=CC=C(C)C(=O)NC(=CC1=O)C2=O | 1.22 µM (active)
38 | c1cc(N[C@@H]2CCNC2)nc(-c2cnc3ccc(-c4cn[nH]c4)cn23)c1 | 19.3 µM (active)
39 | CCCCC(=O)O[C@]1(C(=O)CO)[C@@H](C)C[C@H]2[C@@H]3CCC4=CC(=O)C=C[C@]4(C)[C@@]3(F)[C@@H](O)C[C@@]21C | inactive
40 | OCCN1C[C@H](O)[C@@H](O)[C@H](O)[C@@H]1CO | inactive
